# Reference: PMC7862700, “An all-to-all approach to the identification of sequence-specific readers for epigenetic DNA modifications on cytosine”
# Tests used:
# Assay in all cases: DAPPL (digital affinity profiling via proximity ligation, sequencing); 10 mM Tris-HCl pH 7.5, 50 mM NaCl, 1 mM DTT, 4% glycerol, room temperature, 30 min; GST-TFs on glutathione beads, 16-mer random dsDNA library, 0.1% formaldehyde crosslink after washing; high values mean tight binding
# FLI1 = molecular target: T1, FLI1 (Homo sapiens, UniProt Q01543 1-452); settings: protein: recombinant; tags: N-terminal GST; dsDNA, one strand shown
# T1 sequence: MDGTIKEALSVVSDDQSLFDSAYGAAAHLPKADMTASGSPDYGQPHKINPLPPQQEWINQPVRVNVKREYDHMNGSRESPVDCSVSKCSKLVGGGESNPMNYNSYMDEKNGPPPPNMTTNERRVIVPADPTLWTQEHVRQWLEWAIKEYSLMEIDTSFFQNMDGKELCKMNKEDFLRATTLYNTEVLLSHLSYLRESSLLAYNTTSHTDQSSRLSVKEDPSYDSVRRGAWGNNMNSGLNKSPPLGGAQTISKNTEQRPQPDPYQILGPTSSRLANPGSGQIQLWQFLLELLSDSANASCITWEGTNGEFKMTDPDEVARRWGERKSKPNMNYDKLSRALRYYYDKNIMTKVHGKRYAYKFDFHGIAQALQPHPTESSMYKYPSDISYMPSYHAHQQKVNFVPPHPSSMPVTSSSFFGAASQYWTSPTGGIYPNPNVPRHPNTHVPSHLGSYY
# How it was run: (§1)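 After expression in yeast as GST fusions, human transcription factors were bound to glutathione beads, DNA-barcoded and mixed with a tag-only sample. The pools were incubated with 200 nmole of a 16-mer random double-stranded DNA library in Tris/NaCl/DTT/glycerol buffer (30 min, room temperature), washed and crosslinked with 0.1% formaldehyde. Proximity ligation with BsaI/T4 ligase ran for 1 h at 37 °C, before PCR amplification and sequencing on an Illumina NextSeq500. Binding signal is a hexamer's read frequency for a factor divided by its frequency for the tag-only sample.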
# ELK1 = molecular target: T2, ELK1 (Homo sapiens, UniProt P19419 1-428); settings: protein: recombinant; tags: N-terminal GST; dsDNA, one strand shown
# T2 sequence: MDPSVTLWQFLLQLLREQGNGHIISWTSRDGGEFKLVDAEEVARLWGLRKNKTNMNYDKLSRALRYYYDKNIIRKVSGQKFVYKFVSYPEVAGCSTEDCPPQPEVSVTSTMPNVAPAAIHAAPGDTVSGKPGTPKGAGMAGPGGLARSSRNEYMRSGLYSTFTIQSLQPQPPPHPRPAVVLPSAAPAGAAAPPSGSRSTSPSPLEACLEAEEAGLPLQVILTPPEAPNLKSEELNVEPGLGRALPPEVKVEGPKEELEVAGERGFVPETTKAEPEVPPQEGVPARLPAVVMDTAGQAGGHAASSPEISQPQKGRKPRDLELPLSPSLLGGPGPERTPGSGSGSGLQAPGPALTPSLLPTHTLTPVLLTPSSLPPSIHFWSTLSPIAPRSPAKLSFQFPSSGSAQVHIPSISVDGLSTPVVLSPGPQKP
# How it was run: as §1
# GABPA = molecular target: T3, GABPA (Homo sapiens, UniProt Q06546 1-454); settings: protein: recombinant; tags: N-terminal GST; dsDNA, one strand shown
# T3 sequence: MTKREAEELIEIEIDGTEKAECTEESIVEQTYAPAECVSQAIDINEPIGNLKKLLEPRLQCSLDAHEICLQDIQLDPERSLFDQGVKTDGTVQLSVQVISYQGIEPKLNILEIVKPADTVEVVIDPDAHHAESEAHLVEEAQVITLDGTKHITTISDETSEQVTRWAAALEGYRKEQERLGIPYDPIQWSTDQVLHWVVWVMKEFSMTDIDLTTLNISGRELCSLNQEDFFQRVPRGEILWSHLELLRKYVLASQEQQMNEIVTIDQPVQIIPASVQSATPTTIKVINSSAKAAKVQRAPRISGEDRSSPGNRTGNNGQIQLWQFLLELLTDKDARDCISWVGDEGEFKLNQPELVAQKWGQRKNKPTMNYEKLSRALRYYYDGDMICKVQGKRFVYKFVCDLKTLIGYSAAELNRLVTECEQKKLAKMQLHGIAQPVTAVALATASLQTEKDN
# How it was run: as §1
# ERG = molecular target: T4, ERG (Homo sapiens, UniProt P11308 1-479); settings: protein: recombinant; tags: N-terminal GST; dsDNA, one strand shown
# T4 sequence: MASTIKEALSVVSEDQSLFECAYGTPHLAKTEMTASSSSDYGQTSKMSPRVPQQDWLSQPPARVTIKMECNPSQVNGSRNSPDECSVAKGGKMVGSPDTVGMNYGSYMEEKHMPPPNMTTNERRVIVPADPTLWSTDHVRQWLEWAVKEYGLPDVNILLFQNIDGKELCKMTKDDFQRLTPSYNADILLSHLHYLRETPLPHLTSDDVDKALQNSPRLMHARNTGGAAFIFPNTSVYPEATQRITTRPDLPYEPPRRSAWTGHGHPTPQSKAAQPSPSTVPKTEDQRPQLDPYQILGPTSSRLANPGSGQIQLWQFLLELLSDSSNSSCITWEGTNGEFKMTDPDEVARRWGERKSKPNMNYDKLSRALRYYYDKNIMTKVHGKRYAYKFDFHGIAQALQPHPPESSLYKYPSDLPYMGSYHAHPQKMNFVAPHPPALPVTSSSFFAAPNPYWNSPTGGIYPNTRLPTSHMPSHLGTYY
# How it was run: as §1
# ELF1 = ELF1 (Homo sapiens, UniProt P32519 1-619); settings: protein: recombinant; tags: N-terminal GST; dsDNA, one strand shown
# How it was run: as §1
# EHF = molecular target: T5, EHF (Homo sapiens, UniProt Q9NZC4 1-300); settings: protein: recombinant; tags: N-terminal GST; dsDNA, one strand shown
# T5 sequence: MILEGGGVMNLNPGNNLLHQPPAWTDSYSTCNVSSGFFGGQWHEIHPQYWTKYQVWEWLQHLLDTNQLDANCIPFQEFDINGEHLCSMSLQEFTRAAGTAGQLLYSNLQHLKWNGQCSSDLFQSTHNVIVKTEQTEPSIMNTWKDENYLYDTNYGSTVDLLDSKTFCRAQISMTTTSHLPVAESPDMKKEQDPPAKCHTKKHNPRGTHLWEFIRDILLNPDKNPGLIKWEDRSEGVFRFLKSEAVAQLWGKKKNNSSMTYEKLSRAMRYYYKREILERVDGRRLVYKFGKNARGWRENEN
# How it was run: as §1
# SPI1 = SPI1 (Homo sapiens, UniProt P17947 1-270); settings: protein: recombinant; tags: N-terminal GST; dsDNA, one strand shown
# How it was run: as §1
# SPIB = SPIB (Homo sapiens, UniProt Q01892 1-262); settings: protein: recombinant; tags: N-terminal GST; dsDNA, one strand shown
# How it was run: as §1
# ELK3 = molecular target: T6, ELK3 (Homo sapiens, UniProt P41970 1-407); settings: protein: recombinant; tags: N-terminal GST; dsDNA, one strand shown
# T6 sequence: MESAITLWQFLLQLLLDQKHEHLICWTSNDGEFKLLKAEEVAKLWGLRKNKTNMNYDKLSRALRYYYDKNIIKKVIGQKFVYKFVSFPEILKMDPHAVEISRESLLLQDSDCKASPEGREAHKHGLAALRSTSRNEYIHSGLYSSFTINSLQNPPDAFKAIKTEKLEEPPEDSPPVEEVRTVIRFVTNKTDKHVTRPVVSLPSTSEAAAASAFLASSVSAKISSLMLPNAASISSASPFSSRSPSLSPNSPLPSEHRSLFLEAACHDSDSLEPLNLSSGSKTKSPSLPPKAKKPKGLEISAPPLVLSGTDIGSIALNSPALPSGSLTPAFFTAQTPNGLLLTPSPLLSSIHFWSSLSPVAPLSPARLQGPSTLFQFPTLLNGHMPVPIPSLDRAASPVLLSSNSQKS
# How it was run: as §1
# FEV = molecular target: T7, FEV (Homo sapiens, UniProt Q99581 1-238); settings: protein: recombinant; tags: N-terminal GST; dsDNA, one strand shown
# T7 sequence: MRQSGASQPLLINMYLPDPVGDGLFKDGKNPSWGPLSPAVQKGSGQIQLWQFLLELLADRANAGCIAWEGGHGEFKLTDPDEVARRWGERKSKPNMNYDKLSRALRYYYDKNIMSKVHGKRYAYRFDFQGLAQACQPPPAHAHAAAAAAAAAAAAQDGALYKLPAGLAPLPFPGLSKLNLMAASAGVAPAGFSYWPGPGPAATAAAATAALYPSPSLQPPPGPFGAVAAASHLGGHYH
# How it was run: as §1
# ETV5 = ETV5 (Homo sapiens, UniProt P41161 1-510); settings: protein: recombinant; tags: N-terminal GST; dsDNA, one strand shown
# How it was run: as §1
# HSF1 = HSF1 (Homo sapiens, UniProt Q00613 1-529); settings: protein: recombinant; tags: N-terminal GST; chain copies: 3; dsDNA, one strand shown
# How it was run: as §1
# SPIC = molecular target: T8, SPIC (Homo sapiens, UniProt Q8N5J4 1-248); settings: protein: recombinant; tags: N-terminal GST; dsDNA, one strand shown
# T8 sequence: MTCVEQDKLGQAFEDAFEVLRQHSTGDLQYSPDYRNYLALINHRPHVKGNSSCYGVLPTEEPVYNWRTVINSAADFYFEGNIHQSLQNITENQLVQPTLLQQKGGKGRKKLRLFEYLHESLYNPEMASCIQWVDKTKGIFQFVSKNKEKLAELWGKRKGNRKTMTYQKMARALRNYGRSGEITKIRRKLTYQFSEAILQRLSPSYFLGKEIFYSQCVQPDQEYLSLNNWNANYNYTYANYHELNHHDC
# How it was run: as §1
# ELF4 = ELF4 (Homo sapiens, UniProt Q99607 1-663); settings: protein: recombinant; tags: N-terminal GST; dsDNA, one strand shown
# How it was run: as §1
# ELK4 = molecular target: T9, ELK4 (Homo sapiens, UniProt P28324-2 1-405); settings: protein: recombinant; tags: N-terminal GST; dsDNA, one strand shown
# T9 sequence: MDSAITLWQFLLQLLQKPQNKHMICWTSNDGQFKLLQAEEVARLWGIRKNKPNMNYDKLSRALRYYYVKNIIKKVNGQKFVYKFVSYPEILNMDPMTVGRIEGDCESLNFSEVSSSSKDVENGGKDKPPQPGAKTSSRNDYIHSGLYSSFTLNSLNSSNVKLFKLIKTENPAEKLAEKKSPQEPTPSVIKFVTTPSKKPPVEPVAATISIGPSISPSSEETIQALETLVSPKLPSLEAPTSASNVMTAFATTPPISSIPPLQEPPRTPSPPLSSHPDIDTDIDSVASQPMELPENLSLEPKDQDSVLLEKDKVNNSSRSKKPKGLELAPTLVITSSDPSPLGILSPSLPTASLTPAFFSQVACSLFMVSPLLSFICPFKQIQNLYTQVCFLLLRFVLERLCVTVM
# How it was run: as §1
# ETV2 = molecular target: T10, ETV2 (Homo sapiens, UniProt O00321 1-342); settings: protein: recombinant; tags: N-terminal GST; dsDNA, one strand shown
# T10 sequence: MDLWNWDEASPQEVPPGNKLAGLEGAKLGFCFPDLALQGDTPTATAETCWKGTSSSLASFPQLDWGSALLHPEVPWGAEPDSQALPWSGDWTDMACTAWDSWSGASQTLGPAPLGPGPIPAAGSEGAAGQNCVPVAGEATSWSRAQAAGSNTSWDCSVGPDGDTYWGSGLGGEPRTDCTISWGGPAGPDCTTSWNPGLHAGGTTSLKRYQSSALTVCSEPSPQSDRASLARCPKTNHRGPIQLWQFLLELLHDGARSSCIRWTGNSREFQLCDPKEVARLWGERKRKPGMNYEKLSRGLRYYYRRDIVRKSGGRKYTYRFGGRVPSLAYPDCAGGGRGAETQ
# How it was run: as §1
# ELF3 = molecular target: T11, ELF3 (Homo sapiens, UniProt P78545 1-371); settings: protein: recombinant; tags: N-terminal GST; dsDNA, one strand shown
# T11 sequence: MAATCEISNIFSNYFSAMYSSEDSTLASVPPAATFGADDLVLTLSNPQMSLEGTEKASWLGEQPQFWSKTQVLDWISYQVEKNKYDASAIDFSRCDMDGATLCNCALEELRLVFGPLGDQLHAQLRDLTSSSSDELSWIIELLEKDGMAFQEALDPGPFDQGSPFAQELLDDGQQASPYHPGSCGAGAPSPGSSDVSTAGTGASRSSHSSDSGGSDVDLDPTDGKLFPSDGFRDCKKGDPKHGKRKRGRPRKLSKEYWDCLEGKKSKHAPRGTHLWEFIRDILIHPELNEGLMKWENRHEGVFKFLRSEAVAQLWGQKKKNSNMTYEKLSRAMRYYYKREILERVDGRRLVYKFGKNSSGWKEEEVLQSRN
# How it was run: as §1
# ETV1 = ETV1 (Homo sapiens, UniProt P50549 1-477); settings: protein: recombinant; tags: N-terminal GST; dsDNA, one strand shown
# How it was run: as §1
# Sequence of ETV5 (P41161 whole entry): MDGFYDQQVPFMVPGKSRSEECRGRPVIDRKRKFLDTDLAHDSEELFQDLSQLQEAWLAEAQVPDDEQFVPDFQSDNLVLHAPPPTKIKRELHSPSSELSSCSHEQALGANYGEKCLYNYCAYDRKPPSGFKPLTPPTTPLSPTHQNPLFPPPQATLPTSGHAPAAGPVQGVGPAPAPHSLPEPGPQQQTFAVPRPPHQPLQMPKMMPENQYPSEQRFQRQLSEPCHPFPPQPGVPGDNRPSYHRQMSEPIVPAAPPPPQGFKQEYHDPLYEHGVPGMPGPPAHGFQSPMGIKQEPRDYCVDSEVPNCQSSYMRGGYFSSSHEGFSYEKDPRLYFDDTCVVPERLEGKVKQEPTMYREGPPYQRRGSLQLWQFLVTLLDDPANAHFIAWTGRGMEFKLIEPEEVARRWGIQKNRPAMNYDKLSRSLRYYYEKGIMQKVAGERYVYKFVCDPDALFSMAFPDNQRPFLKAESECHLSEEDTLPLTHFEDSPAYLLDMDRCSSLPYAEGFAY
# Sequence of ELF4 (Q99607 whole entry): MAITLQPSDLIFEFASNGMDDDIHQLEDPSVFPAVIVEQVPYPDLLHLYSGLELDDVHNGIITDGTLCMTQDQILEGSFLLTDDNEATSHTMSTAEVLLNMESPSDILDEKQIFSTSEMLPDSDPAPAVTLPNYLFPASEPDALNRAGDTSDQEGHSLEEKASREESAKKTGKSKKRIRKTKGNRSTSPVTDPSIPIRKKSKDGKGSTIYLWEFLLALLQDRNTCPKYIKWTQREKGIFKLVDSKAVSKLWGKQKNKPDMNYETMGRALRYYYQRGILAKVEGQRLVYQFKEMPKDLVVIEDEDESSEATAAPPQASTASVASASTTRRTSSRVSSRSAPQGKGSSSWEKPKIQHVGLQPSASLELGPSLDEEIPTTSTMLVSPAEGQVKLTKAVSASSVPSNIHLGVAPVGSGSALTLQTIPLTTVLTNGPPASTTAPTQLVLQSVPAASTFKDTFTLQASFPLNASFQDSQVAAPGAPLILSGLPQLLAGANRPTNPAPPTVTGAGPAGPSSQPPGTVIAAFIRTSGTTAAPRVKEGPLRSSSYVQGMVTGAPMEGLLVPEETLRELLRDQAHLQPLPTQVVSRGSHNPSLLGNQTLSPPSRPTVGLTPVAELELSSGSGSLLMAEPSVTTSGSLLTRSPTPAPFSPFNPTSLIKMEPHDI
# Sequence of ETV1 (P50549 whole entry): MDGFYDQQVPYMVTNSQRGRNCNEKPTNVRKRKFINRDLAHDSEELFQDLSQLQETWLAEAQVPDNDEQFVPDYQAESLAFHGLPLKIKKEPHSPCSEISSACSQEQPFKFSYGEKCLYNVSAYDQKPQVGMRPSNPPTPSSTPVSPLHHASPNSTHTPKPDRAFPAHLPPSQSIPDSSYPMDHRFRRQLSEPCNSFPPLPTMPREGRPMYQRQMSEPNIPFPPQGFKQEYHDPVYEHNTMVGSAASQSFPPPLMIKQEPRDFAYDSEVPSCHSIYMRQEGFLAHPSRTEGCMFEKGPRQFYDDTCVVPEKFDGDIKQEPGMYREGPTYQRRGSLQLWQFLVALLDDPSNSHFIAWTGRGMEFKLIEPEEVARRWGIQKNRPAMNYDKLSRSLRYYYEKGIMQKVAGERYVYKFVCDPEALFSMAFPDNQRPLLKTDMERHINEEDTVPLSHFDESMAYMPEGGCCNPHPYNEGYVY
# Sequence of ELF1 (P32519 whole entry): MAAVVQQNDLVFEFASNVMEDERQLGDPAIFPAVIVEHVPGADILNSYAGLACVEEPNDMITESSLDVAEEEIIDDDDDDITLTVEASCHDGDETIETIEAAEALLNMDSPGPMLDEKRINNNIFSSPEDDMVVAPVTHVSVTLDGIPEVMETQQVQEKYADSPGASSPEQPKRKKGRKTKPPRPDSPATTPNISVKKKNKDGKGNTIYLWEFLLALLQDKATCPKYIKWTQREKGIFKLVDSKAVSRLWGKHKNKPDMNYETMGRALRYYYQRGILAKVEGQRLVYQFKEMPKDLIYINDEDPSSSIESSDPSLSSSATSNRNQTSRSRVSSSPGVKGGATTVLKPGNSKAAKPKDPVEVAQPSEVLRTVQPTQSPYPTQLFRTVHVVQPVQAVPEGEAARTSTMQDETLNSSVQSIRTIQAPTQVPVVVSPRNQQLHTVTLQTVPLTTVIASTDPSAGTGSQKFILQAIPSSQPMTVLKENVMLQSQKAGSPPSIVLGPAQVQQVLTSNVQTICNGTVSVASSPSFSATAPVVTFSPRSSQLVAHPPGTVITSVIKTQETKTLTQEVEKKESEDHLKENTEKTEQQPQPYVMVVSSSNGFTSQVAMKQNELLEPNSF
# Sequence of SPIB (Q01892 whole entry): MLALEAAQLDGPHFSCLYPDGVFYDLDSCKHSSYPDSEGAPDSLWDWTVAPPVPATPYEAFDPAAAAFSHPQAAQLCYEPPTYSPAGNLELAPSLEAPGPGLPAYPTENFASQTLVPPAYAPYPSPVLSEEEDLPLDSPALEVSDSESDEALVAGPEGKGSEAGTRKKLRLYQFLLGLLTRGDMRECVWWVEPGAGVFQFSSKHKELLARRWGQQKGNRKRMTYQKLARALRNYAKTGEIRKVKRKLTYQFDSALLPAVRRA
# Sequence of HSF1 (Q00613 whole entry): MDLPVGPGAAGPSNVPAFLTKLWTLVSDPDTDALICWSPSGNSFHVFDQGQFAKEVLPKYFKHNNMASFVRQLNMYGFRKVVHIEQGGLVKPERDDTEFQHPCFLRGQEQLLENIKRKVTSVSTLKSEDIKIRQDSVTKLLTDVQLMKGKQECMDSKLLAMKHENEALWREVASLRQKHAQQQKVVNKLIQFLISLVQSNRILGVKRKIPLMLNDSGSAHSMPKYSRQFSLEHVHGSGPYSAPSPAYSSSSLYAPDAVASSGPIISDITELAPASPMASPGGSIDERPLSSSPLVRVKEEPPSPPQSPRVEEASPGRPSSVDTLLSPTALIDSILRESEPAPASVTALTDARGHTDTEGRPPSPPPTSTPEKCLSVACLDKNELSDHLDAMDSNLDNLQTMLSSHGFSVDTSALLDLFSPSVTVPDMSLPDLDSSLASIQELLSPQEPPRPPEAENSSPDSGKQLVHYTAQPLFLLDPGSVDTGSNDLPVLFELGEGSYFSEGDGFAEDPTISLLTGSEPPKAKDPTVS
sequence,measurement,setting,value
CTGCCG,binding signal,FLI1,"1.28 fold enrichment (6-mer frequency, TF over GST control)"
same,binding signal,ELK1,"1.45 fold enrichment (6-mer frequency, TF over GST control)"
same,binding signal,GABPA,"1.36 fold enrichment (6-mer frequency, TF over GST control)"
same,binding signal,ERG,"1.26 fold enrichment (6-mer frequency, TF over GST control)"
same,binding signal,ELF1,"1.34 fold enrichment (6-mer frequency, TF over GST control)"
same,binding signal,EHF,"1.39 fold enrichment (6-mer frequency, TF over GST control)"
same,binding signal,SPI1,"1.22 fold enrichment (6-mer frequency, TF over GST control)"
same,binding signal,SPIB,"1.41 fold enrichment (6-mer frequency, TF over GST control)"
same,binding signal,ELK3,"1.27 fold enrichment (6-mer frequency, TF over GST control)"
same,binding signal,FEV,"1.35 fold enrichment (6-mer frequency, TF over GST control)"
same,binding signal,ETV5,"1.36 fold enrichment (6-mer frequency, TF over GST control)"
same,binding signal,HSF1,"1.04 fold enrichment (6-mer frequency, TF over GST control)"
same,binding signal,SPIC,"1.31 fold enrichment (6-mer frequency, TF over GST control)"
same,binding signal,ELF4,"1.28 fold enrichment (6-mer frequency, TF over GST control)"
same,binding signal,ELK4,"1.24 fold enrichment (6-mer frequency, TF over GST control)"
same,binding signal,ETV2,"1.07 fold enrichment (6-mer frequency, TF over GST control)"
same,binding signal,ELF3,"1.09 fold enrichment (6-mer frequency, TF over GST control)"
same,binding signal,ETV1,"1.34 fold enrichment (6-mer frequency, TF over GST control)"
